Experimental data: PubChem BioAssay (NCI)
This is part of a sample that, as a whole, favours compounds with a hit. Of some 83,000 tested, about 20% had one in any assay.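 For each line, cells grew in 96-well plates with the test compound present at a single concentration for 48 hours.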 A number with no mark means an inactive call. Activity calls are given as the source filed them. The calls were made as follows: active = growth percent below 10; inactive = the rest.

Tested on: MDA-MB-468 breast
Assay: NCI-60 one-dose screen, 48 h (100 = growth as untreated, 0 = no growth, -100 = all killed)
Settings: 10 µM unless noted

| Structure (SMILES) | growth |
| --- | --- |
| CC(C)CCN(CCC(C)C)CC(O)c1cc2c(c3ccccc13)CCCC2 (stereo not given) | 54% |
| NC(=O)c1c(NC(=O)c2ccc(C(F)(F)F)cc2)sc2c1CCC(=O)C2 | -30.7% (active) |
| N#Cc1ccc(C(=O)CSc2nccc(Nc3ccc(C(=O)O)cc3)n2)cc1 | 101% |
| C=C(C)[C@@H]1CC[C@]2(C(=O)N3CCN(C)CC3)CC[C@]3(C)[C@H](CC[C@@H]4[C@@]5(C)C/C(=C/c6cccnc6)C(=O)C(C)(C)[C@@H]5CC[C@]43C)[C@@H]12 | 51.5% |
| O=c1c2cc(Cl)ccc2oc2ccc(OCCCCCN3CCCCC3)cc12 | 59.9% |
| COc1cccc(CCC2C(=O)CCCC2=O)c1 | 115% |
| O=C(N/N=C/c1ccc(Br)s1)c1[nH]c2ccc(Br)cc2c1-c1ccccc1 | -5.18% (active) |
| O=C(/C=C/c1ccccc1)Oc1ccc(/C=C/c2cc(OC(=O)/C=C/c3ccccc3)cc(OC(=O)/C=C/c3ccccc3)c2)cc1 | 99.4% |
| COc1ccc(S(=O)(=O)c2ccc(C(N)=O)cc2)cc1NC(=O)c1[nH]c(C)c2c1CCCCC2=O | 31.9% |
| CCOC(=O)c1c(NC(=O)c2ccccc2)sc2c(O)c(CN(CC)CC)ccc12 | -2.82% (active) |
| O=C1CS/C(=N\Nc2cc(=O)[nH]c3ccccc23)N1c1ccccc1 | 96.9% |
| c1ccc(C(CC2=NCCCN2)c2ccccc2)cc1 | 102% |
| Clc1cccc(/C=N/Nc2nc(N/N=C/c3cccc(Cl)c3Cl)nc(N3CCCCC3)n2)c1Cl | 92.8% |
| Cc1cccc2nnc(-c3ccccc3)n12 | 106% |
| S=c1nc[nH]c2nc[nH]c12 | 6.65% [50 µM] (active) |
| COC(=O)c1ccc(C(=O)Nc2ccccc2N)cc1 | 44% |
| CC1=NC(c2ccc(Cl)cc2)C2=C(N1)/C(=C/c1ccc(Cl)cc1)CCC2 (stereo not given) | 75.8% |
| COc1ccc(C(=O)c2sc3nc(-c4ccccc4OC)ccc3c2N)cc1OC | 66.9% |
| COc1ccc(-c2nc(N3CCN(C(=O)C4CCCCC4)CC3)c3c4c(sc3n2)CCCC4)cc1 | -17.4% (active) |
| COC(=O)C(N)CSC(c1ccccc1)(c1ccccc1)c1ccccc1 (stereo not given) | 11.5% |

| Structure (SMILES) | growth |
| --- | --- |
| COc1cc2cc(Oc3ccc(NC(=O)Nc4cccc(C(F)(F)F)c4)cc3)c(C)nc2cc1OCCN1CCOCC1 | -3.82% (active) |
| CCOc1ccc(-c2nc3ccc(-c4nc5ccc(N6CCN(C)CC6)cc5[nH]4)cc3[nH]2)cc1OCC | -44.5% (active) |
| CCN(C(C)=O)c1ccc([N+](=O)[O-])cc1 | 103% |
| CCCCCCCCCCCCCC[n+]1ccc2c(C)c3c(c(C)c2c1)c1cc(O)ccc1n3CC | -63.6% (active) |
| O=C(O)COc1ccc2c(=O)c3sc4c(=O)c5ccccc5c(=O)c4c3c(=O)c2c1 | 26.4% |
| C=C1C(=O)O[C@H]2[C@H]1CC/C(COC(=O)NCc1[nH]nc3ccccc13)=C\CC[C@@]1(C)O[C@@H]21 | 20.4% |
| CCCCCCCCCCCCNC(=O)[C@H]1CSC(c2cc3ccccc3s2)N1 (stereo not given in full) | -57.9% (active) |
| CC1=NCC2NC(=O)NC(C)=C12 (stereo not given) | 92.3% |
| Cn1c(NCCc2ccc(O)c(O)c2)nc2c1c(=O)n(Cc1ccc(Cl)c(Cl)c1)c(=O)n2C | 49.4% |
| C=C(C)[C@@H]1CC[C@]2(COCCCN)CC[C@]3(C)[C@H](CC[C@@H]4[C@@](C)(CCCNCCCN)[C@H](C(=C)C)CC[C@]43C)[C@@H]12 | -53.8% [100 µM] (active) |
| COC(=O)CC[C@@H]1O[C@@H](c2cccc(C(F)(F)F)c2)[C@@H](O)[C@H]1O | 89% |
| CN1CCN(Cc2ccc(NC(=O)c3cncc(C#Cc4cnc5ccc(OCC(C)(C)O)nn45)c3)cc2C(F)(F)F)CC1 | -40.2% (active) |
| Cn1cc(-c2nonc2-c2c[nH]c3ccc(Br)cc23)c2cc(Br)ccc21 | 21% |
| COc1ccc(C(=O)CCC(=O)O)cc1 | 48% |
| CC(C)(O)C(=O)O | 108% |
| O=C(CN1C(=O)CCC1=O)Nc1ncc(Cc2ccc(F)cc2)s1 | 109% |
| CCOC(=O)/C(=C/c1c(-c2ccccc2)[nH]c2ccccc12)C(=O)c1ccc(Cl)cc1 | 19.8% |
| Cc1c2cnccc2c(C)c2c1c1cc(CO)ccc1n2C | -65.7% (active) |
| O=C1CCC(N2C(=O)c3cccc(NCCOCCOCCNC(=O)c4cc5c(o4)C(=O)c4ccccc4C5=O)c3C2=O)C(=O)N1 (stereo not given) | -41.6% (active) |
| CC(C)(C)c1nn(-c2ccccc2)c2c1C(=O)CSC(c1ccccc1Cl)N2 (stereo not given) | 19.8% |
